Bioassay records: PubChem, several laboratories
The list is not random: actives were taken first. Their share in the collection is about 2.3%.
Mcl-1 Bim block – disrupts Bim peptide binding to human Mcl-1; Q07820; Bead-based flow cytometry, Bim peptide-Mcl-1 binding; inhibition, % at 10 µM; 190,000 compounds, 0.1% hits; AID 1009; in the data active = inhibition above about 40%
Target sequence (Q07820 whole entry, looked up): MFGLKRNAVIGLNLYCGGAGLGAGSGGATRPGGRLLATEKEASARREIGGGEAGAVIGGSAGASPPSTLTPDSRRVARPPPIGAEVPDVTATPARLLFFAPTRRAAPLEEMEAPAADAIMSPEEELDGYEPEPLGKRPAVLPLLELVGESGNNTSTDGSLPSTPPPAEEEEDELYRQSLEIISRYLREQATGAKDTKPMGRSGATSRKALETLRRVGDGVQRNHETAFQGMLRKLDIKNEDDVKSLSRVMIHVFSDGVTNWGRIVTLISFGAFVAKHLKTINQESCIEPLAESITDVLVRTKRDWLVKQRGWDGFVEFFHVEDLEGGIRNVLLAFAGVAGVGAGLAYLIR
Mcl1-Bid inh – Mcl-1/Bid interaction inhibition; TR-FRET Mcl-1/Bid-Dy647 peptide binding, 1536-well; inhibition, % at 21.7 µM; 220,000 compounds, 0.97% hits;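 active = compounds that cut the binding signal by more than half at the single screening dose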;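 also: His-tagged Mcl-1 with europium anti-His antibody binding Bid BH3 peptide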
MCL1 BIM primary – inhibitors of human MCL1 binding to BIM-BH3 peptide. Q07820. GST-MCL1 / FITC-Bim-BH3 fluorescence polarization. inhibition, % at 10.9 µM. 320,000 compounds, 0.68% hits. AID 2057;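 active = inhibition above the mean inhibition of all tested compounds plus 3 SD, set per campaign, cut at about 40% in these data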;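 also: higher means more loss of mP so more displacement of Bim peptide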
GLD-1 RNA inh – GLD-1-TGE RNA interaction inhibition (C. elegans); Q17339; purified GLD-1 + fluorescein TGE RNA, fluorescence polarization; inhibition, % at 5.96 µM; 320,000 compounds, 0.44% hits;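 active = percent inhibition above a per-plate cutoff, the plate mean of test compounds plus 3 SD, cut at about 30% in these data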
BCLXL inh – blocks human Bcl-xL binding to Bim BH3 peptide. 320,000 compounds, 0.7% hits. inhibition, % at 10.9 µM. GST-Bcl-xL / FITC-Bim BH3 peptide fluorescence polarization. AID 2129;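 active = inhibition above the mean of all tested compounds plus 3 SD, cutoff set per campaign, cut at about 30% in these data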;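 also: inhibitors lower millipolarization by displacing the labeled peptide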
Target sequence (Q07817 whole entry, looked up): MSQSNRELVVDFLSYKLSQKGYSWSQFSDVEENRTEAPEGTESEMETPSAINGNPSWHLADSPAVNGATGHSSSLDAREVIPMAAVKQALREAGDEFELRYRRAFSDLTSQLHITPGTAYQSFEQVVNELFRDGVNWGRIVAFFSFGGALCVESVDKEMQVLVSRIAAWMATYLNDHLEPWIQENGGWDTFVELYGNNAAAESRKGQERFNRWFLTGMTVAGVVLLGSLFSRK
Mcl1-Noxa inh – disrupts binding of human Mcl-1 to Noxa peptide; inhibition, % at 21.7 µM; TR-FRET Mcl-1/Noxa peptide binding, 2 h; 220,000 compounds, 1.5% hits;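 active = compounds that cut the protein-peptide binding signal by more than 50% relative to plate controls in a single-dose test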;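 also: His-tagged Mcl-1 with rhodamine Noxa BH3 peptide and terbium anti-His antibody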
Large screens that a line does not name were inactive.

O=c1[nH]c2cc3c(cc2cc1CN(CCCO)Cc1nnnn1Cc1ccc(F)cc1)OCO3	BCLXL inh 33.4
COc1ccc(S(=O)(=O)Nc2c(C)nc3nc[nH]n3c2=O)cc1	Mcl1-Bid inh 66
CC(=O)c1ccc(NC(=O)C(C)N2CCN(C/C=C/c3ccccc3)CC2)cc1 (stereo unspecified)	none (no result: Mcl-1 Bim block)
Cc1cc(NS(=O)(=O)c2ccc(NC(=O)c3cc4c(=O)n5ccccc5nc4s3)cc2)nc(C)n1	none (no result: MCL1 BIM primary, GLD-1 RNA inh, BCLXL inh)
O=C(NCC(c1cccnc1)N1CCN(c2ccc(F)cc2)CC1)c1ccco1 (stereo unspecified)	BCLXL inh 151.0
O=c1[nH]c(CSc2ncnc3sc(-c4ccccc4)cc23)nc2ccccc12	Mcl1-Bid inh 61 (no result: Mcl-1 Bim block)
Cc1cn(CC2COC(C)(C)O2)c(=O)[nH]c1=O (stereo unspecified)	Mcl1-Noxa inh 73.1
O=C(/C=C/c1ccc(N2CCC(c3ccccc3)=N2)cc1)c1ccccc1	BCLXL inh 34.1 (no result: Mcl-1 Bim block)
O=C(N/N=C/c1ccc(F)cc1)c1c(O)c2ccccc2[nH]c1=O	none
COc1ccccc1-n1c(SCC(=O)N2CCOCC2)nc2ccccc2c1=O	none (no result: Mcl-1 Bim block, Mcl1-Bid inh, Mcl1-Noxa inh)
COc1ccc(S(=O)(=O)N2CCCCCC2)cc1NC(=O)Cc1ccccc1	none
C=CCOC(=O)c1cc(-c2ccc(/C=C3\C(=O)NC(=O)C(C#N)=C3C)o2)ccc1Cl	Mcl1-Bid inh 99.0, Mcl1-Noxa inh 104.8 (no result: MCL1 BIM primary, GLD-1 RNA inh, BCLXL inh)
Cc1c(C=O)c(Cl)n(C)c(=O)c1C#N	BCLXL inh 37, Mcl1-Noxa inh 55
CCSc1sccc1C1C(C#N)=C(N)N(c2cccnc2)C2=C1C(=O)CCC2 (stereo unspecified)	BCLXL inh 31.0
CCOC(=O)c1sc2nc(SCC#N)n(CCCN3CCCC3=O)c(=O)c2c1C	none
O=C(CSc1nc2ccccc2n1CCc1ccccc1)c1ccc(O)c(O)c1	Mcl1-Bid inh 52, Mcl1-Noxa inh 102 (no result: MCL1 BIM primary, GLD-1 RNA inh, BCLXL inh)
COc1ccc(C(=O)C(C)[n+]2ccc(C)c3ccccc32)cc1[N+](=O)[O-] (stereo unspecified)	BCLXL inh 34.2 (no result: Mcl-1 Bim block, Mcl1-Bid inh, Mcl1-Noxa inh)
C=CC[C@@H](CC(=O)NCCO)C(=O)NC[C@@H](OC(=O)[C@H](CC=C)CC(=O)OC(C)(C)C)c1ccccc1	none (no result: Mcl-1 Bim block, Mcl1-Bid inh, MCL1 BIM primary, BCLXL inh, Mcl1-Noxa inh)
CCOC(=O)c1c(C)nc(C)c(C(=O)OCC)c1-c1ccccc1	none
Cc1ccc2[nH]c(=O)c(C(c3nnnn3Cc3ccccc3)N3CCc4ccccc43)cc2c1 (stereo unspecified)	none
COc1cc(OC)c(OC)cc1/C=N/N(C)c1ccccc1	none
COc1ccc(/C=C(\C#N)C(=O)OCC(=O)NCc2ccccc2)cc1	none
O=c1oc2ccccc2c(O)c1/C=C1\C=Nc2ccccc21	Mcl1-Noxa inh 78
O=c1nc(Nc2ccccc2)sc2ccc([N+](=O)[O-])cc12	Mcl1-Noxa inh 54
Cc1nnc(-c2cccc(Br)c2)c2cn(-c3ccc(Br)cc3)nc12	Mcl1-Bid inh 56
CCNc1sc(C(=O)c2cccs2)c(N)c1-c1nc2ccccc2s1	Mcl1-Noxa inh 55
CC(C)OP(=O)(OC(C)C)C1(O)C(=O)Nc2ccc(Br)cc21 (stereo unspecified)	none
COc1cc2[nH]c(=S)n(N(C(C)=O)C(C)=O)c(=O)c2cc1OC	Mcl1-Bid inh 97
COc1ccc(/C=N/n2c(-c3n[nH]c4c3CCC4)n[nH]c2=S)cc1OC	Mcl1-Noxa inh 65.1
Cc1csc2ncnc(N3CCN(C(=S)Nc4ccc(F)cc4F)CC3)c12	Mcl1-Bid inh 90 (no result: Mcl-1 Bim block)
CN1CCN(C(c2cccnc2)c2ccc3cccnc3c2O)CC1 (stereo unspecified)	Mcl1-Noxa inh 52
CC(C)Oc1ccc(C2CC(=O)N(c3ccc(N(C)C)cc3)C2=O)cc1 (stereo unspecified)	none
COC(=O)CNC(=O)COC(=O)Cc1ccc(Cl)cc1	none
O=C(Nc1cc2c(oc1=O)CCCC2=O)c1ccc(Cl)cc1	Mcl1-Noxa inh 57
O=c1[nH]c(=S)[nH]c2c1CN(Cc1ccc(F)cc1)CC2	none (no result: Mcl-1 Bim block, Mcl1-Bid inh, Mcl1-Noxa inh)
Cc1ccc(-c2nnc(N3CC(C)OC(C)C3)c3ccccc23)cc1 (stereo unspecified)	Mcl1-Bid inh 90.6
CCOc1ccc(OCC(=O)NCCc2nc3ccccc3[nH]2)cc1	none
COc1ccc(NC(=O)CSc2sc3c(O)cc(=O)[nH]c3c2C#N)c(OC)c1	none (no result: Mcl-1 Bim block, Mcl1-Bid inh, Mcl1-Noxa inh)
Nc1nc2ccc([N+](=O)[O-])c(N)c2s1	Mcl1-Noxa inh 54
COc1cc([N+](=O)[O-])ccc1NC(=S)Nn1cnnc1	BCLXL inh 35.8 (no result: Mcl-1 Bim block, Mcl1-Bid inh, Mcl1-Noxa inh)
Cc1[nH]n2c(=O)c3c(nc2c1-c1ccccc1)CCCC3	none
N#CC1=C(S)N(c2ccccc2)C(c2cccs2)NC1=O (stereo unspecified)	none
Cc1ccc(-c2csc3ncn(CC(=O)OC(C)C)c(=O)c23)cc1	none (no result: Mcl-1 Bim block, Mcl1-Bid inh, Mcl1-Noxa inh)
CCOc1ccccc1NC(=O)CSc1nnc2ccc(-c3cccnc3)nn12	Mcl-1 Bim block 40.0
O=C(NNC(=O)c1cc(Cl)nc2ccccc12)c1ccccc1F	none (no result: Mcl-1 Bim block, Mcl1-Bid inh, Mcl1-Noxa inh)
ONc1cccnc1-n1nc(C(F)(F)F)cc1C(F)(F)F	BCLXL inh 38
CCOC(=O)c1c(NC(=O)COC(=O)Cn2c(C)nc3ccccc32)sc2c1CCCC2	Mcl1-Bid inh 56
Cc1ccc2nc(NC(=O)c3ccccn3)sc2c1	none
O=C(Nc1oc2ccccc2c(=O)c1-c1ccc(Cl)cc1)c1ccco1	none (no result: Mcl-1 Bim block, Mcl1-Bid inh, Mcl1-Noxa inh)
COc1cccc(C2C(C#N)=C(N)N(N(C)C)C3=C2C(=O)CC(C)(C)C3)c1OC (stereo unspecified)	none (no result: Mcl-1 Bim block, Mcl1-Bid inh, Mcl1-Noxa inh)
COc1ccc(NC(=O)Cn2ncc(Cl)c(Cl)c2=O)cc1S(=O)(=O)N1CCOCC1	Mcl1-Noxa inh 78
COc1cc(NC(=O)c2c(Cl)cnn2C)c(OC)cc1Cl	none
CCOC(=O)c1ccc(NC(=O)CSCCC(=O)O)cc1	Mcl-1 Bim block 68
O=C(CCN1C(=O)c2ccccc2C1=O)N1CCN(C2c3ccccc3-c3ccccc32)CC1	none
O=C1N=C(c2ccccc2)S/C1=C\c1cccs1	Mcl1-Noxa inh 72
CC(=O)Nc1ccc(C2=NN(c3ccccc3)C(c3cccs3)C2)cc1 (stereo unspecified)	none
Cc1csc(NC(=O)c2cc(C)nc3ccccc23)n1	none
COc1cnn(Cc2ccccc2)c(=O)c1SCc1ccccc1	none
CCOC(=O)C1=C(c2ccccc2)Nc2ncnn2C1c1ccccn1 (stereo unspecified)	none
